Results filed as inconclusive are left out. Calls of active or inactive are those of the source. Unless noted, calls follow the shape of the dose curve; as a rule, active = well fitted curve in the direction sought with a large enough effect; inconclusive = small, poorly fitted or top-dose-only effect, or another doubt; inactive = no such curve, though single readings can be large; an effect the other way counts as inactive or inconclusive.
Key:
[1] = target: Lysosomal acid glucosylceramidase (Homo sapiens) (UniProt P04062); test: Glucocerebrosidase-p2 (AID 348; in the data active = potency below about 10 µM; also: potency is read from the fitted curve at half-maximal effect); details: purified GBA, blue fluorogenic substrate, 40 min
Outline: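 Normal human glucocerebrosidase (0.2 nM) with blue fluorogenic substrate (80 uM final) in citrate/phosphate pH 5.9 with 10mM sodium taurocholate, 0.01% tween-20; 40 min RT, NaOH/glycine stop; fluorescence Ex 365/Em 440; AC50 from a titration from 0.6 nM upwards.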

[2] = AP1 Signaling Pathway (AID 357; active = well fitted curve in either direction with a large enough effect, not every such curve was filed as active; also: % is scaled to controls: 0 for no effect and ±100 for the full control effect); details: ME-180 AP-1-bla reporter, EGF-induced, beta-lactamase ratio, 5 h; at 7.69 µM (top of the series) unless noted
Outline: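 ME-180 cells with beta-lactamase reporter under AP-1 response element, stimulated with EC50 EGF; compounds tested in titration series, 5 h at 37 °C. CCF4 substrate added 2.5 h at room temperature; 460/530 nm emission ratio gave %activity and AC50.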

[3] = target: Cytochrome P450 1A2 (Homo sapiens) (UniProt P05177); test: p450-cyp1a2 (AID 410; calls by dose curve; also: potency is read from the fitted curve at half-maximal effect); details: recombinant CYP1A2, luciferin-ME demethylation, luminescence; series mostly up to 57 µM
Outline: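 Read-out is luminescence from luciferin produced by CYP1A2 demethylation of Luciferin-ME (100uM, at Km). Detection reagent stopped the 60 min NADPH-dependent reaction; signals were normalized to 57 uM furafylline.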

[4] = NFAT Signaling Pathway (AID 444; active = well fitted curve in either direction with a large enough effect, not every such curve was filed as active;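 also: carbachol stimulus at about its EC50 of 1 µM final; % is scaled to controls: 0 for no effect and ±100 for the full control effect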); details: Jurkat NFAT-bla M1, carbachol, beta-lactamase ratio, 5 h; at 7.69 µM (top of the series) unless noted
Outline: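 Jurkat cells carrying an NFAT-driven β-lactamase reporter and co-transfected muscarinic M1 receptor were treated with compound plus carbachol (1 uM final, an EC50 level) for 5 h at 37 °C. CCF4 loading followed for 1 h at RT; 460/530 nm ratio gave %activity.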

[5] = Stat Signaling Pathway (AID 446; active = well fitted curve in either direction with a large enough effect, not every such curve was filed as active;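 also: ME-180 cervical cancer cells given 40 pM IL-6 alongside compound; SIE-controlled beta-lactamase reporter measured as 460/530 nm FRET emission ratio; % is scaled to controls: 0 for no effect and ±100 for the full control effect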); details: ME-180 (cervical carcinoma) SIE beta-lactamase reporter, IL-6 stimulated, 5 h; at 7.69 µM (top of the series) unless noted
Outline: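 Normalization used AC90 stimulation (300 pM IL-6) and AC90 inhibition (125 nM pan-JAK inhibitor at 40 pM IL-6). The underlying signal is SIE-driven beta-lactamase in ME-180 cells after 5 h IL-6 exposure with compound.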

[6] = target: Glucocorticoid receptor (Homo sapiens) (UniProt P04150); test: GR-GFP Redistribution (AID 450;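 active = compounds whose dose series gives a full or clear partial fitted curve of increased nuclear translocation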; also: potency is read from the fitted curve at half-maximal effect); details: U2OS GR-GFP nuclear translocation, laser cytometry, 2 h
[7] = target: Glucocorticoid receptor (Homo sapiens) (UniProt P04150); test: GR-EFC Redistribution (AID 451; calls by dose curve; also: potency is read from the fitted curve at half-maximal effect); details: CHO-K1 GR-EFC translocation, beta-gal luminescence, 2 h
Outline: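 CHO-K1 cells stably expressing nuclear-localized β-gal enzyme acceptor and GR fused C-terminally to the enzyme donor fragment; ligand-driven nuclear translocation restores β-gal by complementation. Compounds titrated up to 46 uM final, 2 h at 37 °C; luminescence read.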

[8] = target: Mitogen-activated protein kinase 10 (Mus musculus) (UniProt Q61831); test: JNK3 AlphaScreen Assay (AID 530; active = well fitted curve in either direction with a large enough effect, not every such curve was filed as active;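 also: kinase came from lysate of stimulated human HepG2 cells; signal reports phosphorylation of biotinylated GST-cJun 1-79 at Ser73 with 10 µM ATP; % is scaled to controls: 0 for no effect and ±100 for the full control effect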); details: JNK3 lysate, c-Jun phosphorylation; series mostly up to 57.1 µM
Outline: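 Biotinylated GST-cJun(1-79) served as substrate for JNK3 in HepG2 lysates stimulated with IL-1beta and TNF-alpha. ATP was 10 uM final, pH 7.6. Ser73 phosphorylation was quantified by AlphaScreen (680 nm excitation).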

[9] = target: 3',5'-cyclic-AMP phosphodiesterase 4B (Homo sapiens) (UniProt Q07343); test: qHTS Assay for Inhibitors of PDE-IV (AID 607; active = well fitted activation curve with a large enough effect in the main read-out, with a control signal flat, not every such curve was filed as active; also: % of control where 0% means no effect); details: HEK293 ACTOne CNG channel cells, membrane potential fluorescence; series mostly up to 22.9 µM
Outline: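 HEK293 ACTOne cells with CNG channel (1000/well), endogenous PDE4; membrane potential dye, compounds up to 22.9 uM final. Fluorescence Ex 535/Em 590; RO 20-1724 (100 uM final) as reference.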

[10] = qHTS Assay for Lipid Storage Modulators (AID 1519; calls by dose curve); details: Drosophila S3 cells, BODIPY lipid droplet/cell ratio, laser cytometry, cells loaded with oleic acid; for activity change, negative = inhibition: at 57.5 µM (top of the series)
Outline: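 Cells seeded at 5,000 per well were treated with compounds over a concentration series and loaded with oleic acid (400 uM, as added). Lipid droplet fluorescence (488 nm excitation, 500-530 nm channel) was read by laser-scanning cytometry and normalized to 20 uM Triacsin C.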

[11] = target: Dual specificity protein kinase CLK4 (Homo sapiens) (UniProt Q9HAZ1); test: qHTS Assay for Inhibitors of CDC-like Kinase 4 (Kinase-Glo Assay) (AID 1770); details: recombinant Clk4, Kinase-Glo ATP depletion luminescence; series mostly up to 66.7 µM; also: nearly all actives have a fitted effect of over 65% in size; also: potency is read from the fitted curve at half-maximal effect
Outline: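 Recombinant human Clk4 (25 nM) phosphorylated RS repeat peptide (100 uM) with 1 uM ATP in Tris pH 7.5/MgCl2/EGTA/DTT/Triton buffer for 4.5 h at room temperature. Residual ATP was quantified by Kinase-Glo luciferase luminescence.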

[12] = target: Dual specificity protein kinase CLK4 (Homo sapiens) (UniProt Q9HAZ1); test: qHTS Assay for Inhibitors of CDC-like Kinase 4 (ADP-Glo Assay) (AID 1771); details: recombinant CLK4, ADP-Glo luminescence; series mostly up to 80 µM; also: nearly all actives have a fitted effect of over 70% in size; also: potency is read from the fitted curve at half-maximal effect
Outline: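 In this ADP-Glo format, 1 uM ATP and 100 uM RS peptide served as substrates for 25 nM Clk4 in Mg2+/EGTA/DTT/Triton buffer; reactions ran 1 hr at room temperature before luminescent ADP quantification.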

[13] = target: Ubiquitin carboxyl-terminal hydrolase 1 (Homo sapiens) (UniProt O94782); test: Inhibitors of USP1/UAF1: Pilot qHTS (AID 504865); details: purified USP1/UAF1, Ub-rhodamine cleavage fluorescence; series mostly up to 54.9 µM;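 also: rhodamine fluorescence freed from ubiquitin-rhodamine substrate followed over time; top concentration of the series differs between compounds; % is scaled to controls: 0 for no effect and ±100 for the full control effect; nearly all actives have a fitted effect of over 35% in size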
Outline: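 USP1/UAF1 complex (1nM) preincubated with compound 15 min at room temperature, then Ub-Rho substrate (150nM final) added. Fluorescence read kinetically at 480/540 nm, 6 reads every 60 seconds. Buffer: 50mM HEPES pH 7.8, 0.5mM EDTA, 0.1 mg/ml BSA, 1mM TCEP, 0.01% Tween-20.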

[14] = Primary qHTS for small molecule stabilizers of the endoplasmic reticulum resident proteome: Secreted ER Calcium Modulated Protein (SERCaMP) assay (AID 1508630); details: SH-SY5Y GLuc-SERCaMP (Gaussia luciferase released on ER calcium loss) secretion, thapsigargin, luminescence; series mostly up to 38.4 µM; also: % is scaled to controls: 0 for no effect and ±100 for the full control effect
Outline: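 The SH-SY5Y reporter protocol was run at 3 concentrations up to 38.3 uM (primary) or 11 concentrations (follow-up): 16 h compound, 100 nM thapsigargin for 4 h, then extracellular luciferase luminescence.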

[15] = target: Cytochrome P450 3A4 (Homo sapiens) (UniProt P08684); test: qHTS Assay for Activators of Cytochrome P450 3A4 (AID 885); details: recombinant CYP3A4, Luciferin-PPXE luminescence, 60 min; series mostly up to 57.1 µM; also: nearly all actives have a fitted effect of over 65% in size
Outline: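 Human CYP3A4 dealkylates Luciferin-PPXE to luciferin, which luciferase detection converts to light. Substrate was at its KM (25uM), buffer 200mM KPO4, reaction 60 min at RT.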

[16] = target: Dual specificity protein kinase CLK4 (Homo sapiens) (UniProt Q9HAZ1); test: qHTS Assay for Inhibitors of CDC-like Kinase 4 (ADP-FP Assay) (AID 1795); details: Transcreener ADP fluorescence polarization; series mostly up to 50 µM; also: % is scaled to controls: 0 for no effect and ±100 for the full control effect; nearly all actives have a fitted effect of over 60% in size
Outline: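 Recombinant human Clk4 (6.25 nM) phosphorylated RS repeat peptide (100 uM) with 1 uM ATP in Tris pH 7.5/MgCl2/EGTA/DTT/Triton buffer for one hour. ADP was quantified by Transcreener competitive fluorescence polarization against an ADP calibration curve.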

[17] = target: Cytochrome P450 3A4 (Homo sapiens) (UniProt P08684); test: qHTS Assay for Inhibitors and Substrates of Cytochrome P450 3A4 (AID 884); details: recombinant CYP3A4, Luciferin-PPXE luminescence; series mostly up to 57.1 µM; also: potency is read from the fitted curve at half-maximal effect; nearly all actives have a fitted effect of over 50% in size
Outline: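 Luminescent readout of luciferin produced by CYP3A4 (20 nM) dealkylation of Luciferin-PPXE, 25 uM (its KM). NADPH-driven reaction ran 60 min at RT after 10 min compound preincubation; data scaled to 57 uM ketoconazole as 100% inhibition.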

[18] = measured here: cell count channel max response
[19] = measured here: lipid channel max response

Sequence of Cytochrome P450 3A4 (Homo sapiens) (P08684 whole entry, looked up): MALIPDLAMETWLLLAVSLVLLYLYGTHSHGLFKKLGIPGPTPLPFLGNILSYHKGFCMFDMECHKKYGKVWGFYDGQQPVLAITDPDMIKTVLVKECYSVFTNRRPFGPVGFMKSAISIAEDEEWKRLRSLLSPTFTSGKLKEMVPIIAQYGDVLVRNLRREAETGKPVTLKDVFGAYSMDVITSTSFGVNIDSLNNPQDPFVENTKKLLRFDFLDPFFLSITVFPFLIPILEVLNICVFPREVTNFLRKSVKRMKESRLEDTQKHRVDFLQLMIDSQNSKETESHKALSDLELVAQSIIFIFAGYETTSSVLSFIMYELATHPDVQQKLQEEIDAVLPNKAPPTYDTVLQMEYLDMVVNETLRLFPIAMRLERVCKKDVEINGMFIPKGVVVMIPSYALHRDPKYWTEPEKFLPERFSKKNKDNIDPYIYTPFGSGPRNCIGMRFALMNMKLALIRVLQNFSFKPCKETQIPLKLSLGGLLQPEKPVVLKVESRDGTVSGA
Sequence of Glucocorticoid receptor (Homo sapiens) (P04150 whole entry, looked up, the tested form may be a part): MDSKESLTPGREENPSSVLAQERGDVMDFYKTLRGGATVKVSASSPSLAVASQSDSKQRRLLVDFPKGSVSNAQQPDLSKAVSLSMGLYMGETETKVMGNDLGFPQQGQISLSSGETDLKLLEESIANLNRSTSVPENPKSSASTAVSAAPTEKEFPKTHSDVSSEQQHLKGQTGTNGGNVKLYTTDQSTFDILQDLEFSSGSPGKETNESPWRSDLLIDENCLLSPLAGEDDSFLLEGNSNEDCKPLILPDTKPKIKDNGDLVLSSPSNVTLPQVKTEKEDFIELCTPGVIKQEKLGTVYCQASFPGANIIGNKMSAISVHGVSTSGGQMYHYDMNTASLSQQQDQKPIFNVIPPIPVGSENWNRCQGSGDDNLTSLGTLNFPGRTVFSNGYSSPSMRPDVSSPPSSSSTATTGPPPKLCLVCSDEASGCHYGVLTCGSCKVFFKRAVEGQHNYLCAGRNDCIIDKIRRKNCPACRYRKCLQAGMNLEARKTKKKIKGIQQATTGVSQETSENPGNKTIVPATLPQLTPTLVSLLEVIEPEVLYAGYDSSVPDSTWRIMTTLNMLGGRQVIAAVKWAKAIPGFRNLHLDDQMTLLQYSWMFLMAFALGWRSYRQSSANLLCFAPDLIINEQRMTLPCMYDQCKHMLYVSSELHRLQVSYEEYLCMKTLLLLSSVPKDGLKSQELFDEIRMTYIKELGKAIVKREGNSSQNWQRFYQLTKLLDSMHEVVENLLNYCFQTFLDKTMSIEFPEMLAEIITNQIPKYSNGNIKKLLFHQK
Sequence of 3',5'-cyclic-AMP phosphodiesterase 4B (Homo sapiens) (Q07343 whole entry, looked up): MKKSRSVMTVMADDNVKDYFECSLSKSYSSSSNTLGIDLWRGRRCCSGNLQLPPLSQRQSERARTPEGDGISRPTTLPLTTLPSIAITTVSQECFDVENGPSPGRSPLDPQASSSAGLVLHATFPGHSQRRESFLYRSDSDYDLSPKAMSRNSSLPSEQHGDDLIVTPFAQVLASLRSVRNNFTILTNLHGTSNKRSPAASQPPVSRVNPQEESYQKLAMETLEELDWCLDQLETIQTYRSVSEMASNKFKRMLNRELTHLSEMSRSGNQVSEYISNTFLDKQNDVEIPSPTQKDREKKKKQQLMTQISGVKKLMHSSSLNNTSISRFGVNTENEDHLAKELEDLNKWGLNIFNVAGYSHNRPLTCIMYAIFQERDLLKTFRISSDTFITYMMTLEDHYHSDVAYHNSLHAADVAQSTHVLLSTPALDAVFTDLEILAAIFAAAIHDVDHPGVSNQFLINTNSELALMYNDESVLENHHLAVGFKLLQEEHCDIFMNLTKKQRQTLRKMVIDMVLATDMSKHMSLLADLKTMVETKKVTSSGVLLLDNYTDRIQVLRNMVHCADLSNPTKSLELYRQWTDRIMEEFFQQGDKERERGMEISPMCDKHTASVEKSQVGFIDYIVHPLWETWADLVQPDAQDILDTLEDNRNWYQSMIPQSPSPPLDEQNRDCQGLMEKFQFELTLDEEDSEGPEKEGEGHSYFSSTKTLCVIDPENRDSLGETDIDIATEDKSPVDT
Sequence of Lysosomal acid glucosylceramidase (Homo sapiens) (P04062 whole entry, looked up): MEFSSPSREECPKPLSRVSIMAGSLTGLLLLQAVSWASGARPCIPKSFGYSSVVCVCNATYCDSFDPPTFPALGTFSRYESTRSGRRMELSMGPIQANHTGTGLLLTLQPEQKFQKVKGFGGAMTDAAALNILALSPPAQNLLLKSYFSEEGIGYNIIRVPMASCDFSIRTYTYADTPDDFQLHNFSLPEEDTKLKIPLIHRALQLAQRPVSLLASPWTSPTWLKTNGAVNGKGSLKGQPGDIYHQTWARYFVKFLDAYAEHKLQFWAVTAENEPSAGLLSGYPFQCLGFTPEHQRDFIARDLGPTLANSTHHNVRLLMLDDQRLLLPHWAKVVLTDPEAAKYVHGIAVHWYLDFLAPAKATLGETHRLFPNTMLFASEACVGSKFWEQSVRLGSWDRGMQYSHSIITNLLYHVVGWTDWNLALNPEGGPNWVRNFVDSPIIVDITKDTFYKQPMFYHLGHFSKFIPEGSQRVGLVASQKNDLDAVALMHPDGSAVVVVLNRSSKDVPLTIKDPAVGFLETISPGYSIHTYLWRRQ
Sequence of Dual specificity protein kinase CLK4 (Homo sapiens) (Q9HAZ1 whole entry, looked up): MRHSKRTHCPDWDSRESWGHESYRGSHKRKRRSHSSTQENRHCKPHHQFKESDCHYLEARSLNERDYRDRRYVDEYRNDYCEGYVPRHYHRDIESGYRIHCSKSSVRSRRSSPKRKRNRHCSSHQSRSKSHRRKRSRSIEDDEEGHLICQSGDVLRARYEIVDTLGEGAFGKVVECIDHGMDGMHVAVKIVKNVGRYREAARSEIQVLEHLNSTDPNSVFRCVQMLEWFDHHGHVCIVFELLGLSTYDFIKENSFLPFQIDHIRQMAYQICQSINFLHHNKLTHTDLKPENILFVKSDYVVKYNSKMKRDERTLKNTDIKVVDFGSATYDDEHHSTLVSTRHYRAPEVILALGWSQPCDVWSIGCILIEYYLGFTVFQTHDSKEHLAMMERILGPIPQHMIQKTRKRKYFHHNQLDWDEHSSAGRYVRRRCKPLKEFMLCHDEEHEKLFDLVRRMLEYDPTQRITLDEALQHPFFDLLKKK
Sequence of Cytochrome P450 1A2 (Homo sapiens) (P05177 whole entry, looked up): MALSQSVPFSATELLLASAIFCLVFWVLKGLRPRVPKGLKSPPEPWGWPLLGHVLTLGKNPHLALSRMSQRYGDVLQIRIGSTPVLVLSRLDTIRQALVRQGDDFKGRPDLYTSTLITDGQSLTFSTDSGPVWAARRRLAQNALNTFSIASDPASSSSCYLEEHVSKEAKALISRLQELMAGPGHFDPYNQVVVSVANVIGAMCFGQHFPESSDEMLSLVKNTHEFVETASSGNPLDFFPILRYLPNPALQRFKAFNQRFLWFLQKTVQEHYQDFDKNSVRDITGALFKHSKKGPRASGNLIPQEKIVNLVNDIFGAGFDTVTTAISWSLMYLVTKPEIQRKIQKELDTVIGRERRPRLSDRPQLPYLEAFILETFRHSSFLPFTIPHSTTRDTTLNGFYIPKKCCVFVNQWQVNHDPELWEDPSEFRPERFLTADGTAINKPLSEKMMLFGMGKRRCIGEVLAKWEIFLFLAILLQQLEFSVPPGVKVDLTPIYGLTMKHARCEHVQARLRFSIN
Sequence of Ubiquitin carboxyl-terminal hydrolase 1 (Homo sapiens) (O94782 whole entry, looked up): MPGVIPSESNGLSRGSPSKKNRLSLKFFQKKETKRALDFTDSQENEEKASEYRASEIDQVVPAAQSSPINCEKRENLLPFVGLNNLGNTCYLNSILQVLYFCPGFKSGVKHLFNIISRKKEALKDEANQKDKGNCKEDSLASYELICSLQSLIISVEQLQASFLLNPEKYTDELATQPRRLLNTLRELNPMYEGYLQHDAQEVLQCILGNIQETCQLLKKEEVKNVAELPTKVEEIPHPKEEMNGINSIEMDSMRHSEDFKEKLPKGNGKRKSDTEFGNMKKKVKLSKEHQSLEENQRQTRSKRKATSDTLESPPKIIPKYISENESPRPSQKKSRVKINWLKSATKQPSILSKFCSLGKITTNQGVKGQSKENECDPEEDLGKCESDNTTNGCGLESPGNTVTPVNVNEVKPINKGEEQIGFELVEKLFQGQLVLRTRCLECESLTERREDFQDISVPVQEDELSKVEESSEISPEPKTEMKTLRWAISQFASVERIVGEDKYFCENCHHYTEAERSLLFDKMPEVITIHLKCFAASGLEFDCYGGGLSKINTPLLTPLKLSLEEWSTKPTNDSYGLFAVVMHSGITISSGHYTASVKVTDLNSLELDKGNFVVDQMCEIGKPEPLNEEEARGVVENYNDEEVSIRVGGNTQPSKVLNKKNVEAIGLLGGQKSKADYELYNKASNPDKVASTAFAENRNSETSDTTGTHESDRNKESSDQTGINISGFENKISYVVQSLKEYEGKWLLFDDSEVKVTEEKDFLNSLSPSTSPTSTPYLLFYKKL

| SMILES | Potency [1] | activity change, negative = inhibition [2] | Potency [3] | activity change, negative = inhibition [4] | activity, negative = inhibition [5] | Potency [6] | Potency [7] | outcome [8] | Potency [9] | activity change, negative = inhibition [10] | max response [10, 18] | max response [10, 19] | Potency [11] | Potency [12] | Potency [13] | Potency [14] | Potency [15] | Potency [16] | Potency [17] |
| --- | --- | --- | --- | --- | --- | --- | --- | --- | --- | --- | --- | --- | --- | --- | --- | --- | --- | --- | --- |
| COCCn1c(=O)c(-c2cccc(C#N)c2)nc2cnc(N(C)C)nc21 | > 11.4 µM (inactive) | -1.01% (inactive) | 2 µM (active) | -2.05% (inactive) | -10.5% (inactive) | > 9.22 µM (inactive) | > 46 µM (inactive) | inactive | inactive | 3.6% (inactive) | 16.6% | 17.9% | inactive | inactive | inactive | inactive | – | – | – |
| COc1cccc(-c2cc(N(C)Cc3ccco3)ncn2)c1 | > 11.4 µM (inactive) | 22.2% (inactive) | 0.794 µM (active) | -17.2% (inactive) | -2% (inactive) | > 46 µM (inactive) | > 46 µM (inactive) | inactive | inactive | 8.28% (inactive) | 20.9% | 28.5% | 12.6 µM (active) | 14.1 µM (active) | inactive | inactive | inactive | – | – |
| CCNc1ncc2nc(-c3cn(C)c4ccccc34)c(=O)n(C)c2n1 | – | -15.1% (inactive) | 0.1 µM (active) | 2.68% (inactive) | -2.13% (inactive) | > 9.22 µM (inactive) | – | inactive | – | 8.66% (inactive) | 19.5% | 27.7% | inactive | inactive | inactive | inactive | inactive | inactive | – |
| COc1ccc(Oc2ncc3nc(-c4ccc(OC)cc4)c(=O)n(C)c3n2)cc1 | – | -7.57% (inactive) | 3.16 µM (active) | -4.34% (inactive) | -16.5% (inactive) | > 9.22 µM (inactive) | > 46 µM (inactive) | inactive | inactive | 2.79% (inactive) | -5.13% | -2.18% | inactive | inactive | inactive | inactive | inactive | inactive | – |
| CN(C)c1ccc(-c2ccc3ncnc(N(C)C)c3c2)cc1 | > 11.4 µM (inactive) | -10.3% (inactive) | 0.158 µM (active) | -14.1% (inactive) | -0.741% (inactive) | > 46 µM (inactive) | > 46 µM (inactive) | inactive | inactive | 1.7% (inactive) | 9.5% | 8.94% | 3.55 µM (active) | 8.91 µM (active) | inactive | inactive | inactive | – | 6.31 µM (active) |

— PubChem BioAssay (NCATS)
